Data on 15 molecules can be found in PubChem BioAssay.

SMILES strings stand for the structures. For part of these data: Results with a measured potency or affinity are listed apart. Active and inactive are the calls of the source.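 The calls were made as follows, unless noted: active = dose curve with midpoint inside tested range, moderate steepness, plateau gap beyond fit error, low compound glow and bead-link interference; inactive = the rest.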

Test [1] concerns the target Cell division control protein 42 homolog (Homo sapiens) (UniProt P60953). Description: inhibition of fluorescent GTP binding to constitutively active Cdc42 – biochemical, multiplex bead flow cytometry, Bodipy-FL-GTP, dose response (AID 1333;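 active = fitted half-maximal concentration within the tested dose range, moderate curve steepness, a statistically real signal drop, and little compound fluorescence or tag-binding interference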).
The target is the same in test [2]. As to the kind of experiment: inhibition of fluorescent GTP binding to wildtype Cdc42 – biochemical, multiplex bead flow cytometry, Bodipy-FL-GTP, dose response (AID 1334;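 active = fitted half-maximal concentration within the tested range, moderate curve steepness, significant signal drop, and little compound fluorescence or bead-linkage interference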). The note with it: bead-based flow cytometry, Bodipy-FL-GTP binding to GST-Cdc42; at 100 µM (top of the series) unless noted. For orientation: A flow cytometer gives signals particle by particle.

The target of test [3] is GTPase HRas (Homo sapiens) (UniProt P01112). Description: Ras wt fluorescent GTP loading blockade – biochemical, wildtype, multiplex bead flow cytometry, dose response (AID 1335;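 active = fitted half-maximal concentration within 10 nM to 100 µM, steepness 0.5 to 2, significant signal drop, low assay interference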). The note with it: bead-based flow cytometry, Bodipy-GTP binding to GST-Ras; at 100 µM (top of the series) unless noted.
Chain of GTPase HRas (Homo sapiens) (P01112 whole entry, looked up): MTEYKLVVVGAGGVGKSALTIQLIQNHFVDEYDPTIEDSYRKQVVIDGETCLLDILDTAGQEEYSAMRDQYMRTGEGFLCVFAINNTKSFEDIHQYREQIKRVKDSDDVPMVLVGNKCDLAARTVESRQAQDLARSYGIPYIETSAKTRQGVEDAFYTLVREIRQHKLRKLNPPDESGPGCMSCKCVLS
Test [4] has as its system Ras-related protein Rab-7a (dog), GTP binding. Description: blockers of fluorescent GTP binding to Rab7 – biochemical, wildtype, multiplex bead flow cytometry, dose response (AID 1336; call rule not given here).
Test [5] addresses Ras-related C3 botulinum toxin substrate 1 (Homo sapiens) (UniProt P63000). As to the kind of experiment: inhibition of wildtype Rac1 nucleotide loading – biochemical, multiplex bead flow cytometry, dose response (AID 1340). As to conditions: GST-Rac1 beads, Bodipy-FL-GTP binding; at 100 µM (top of the series) unless noted.
The target in test [6] is GTPase HRas (Homo sapiens) (UniProt P01112). As to the kind of experiment: blockade of GTP loading onto mutant Ras – biochemical, activated mutant, multiplex bead flow cytometry, dose response (AID 1341;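 active = dose-response curve with midpoint inside the tested range, moderate steepness, significant amplitude and little compound fluorescence or bead-attachment interference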;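 also: GST-tagged constitutively activated Ras mutant immobilized on beads and multiplexed with other GTPases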).

Chain of Cell division control protein 42 homolog (Homo sapiens) (P60953 whole entry, looked up): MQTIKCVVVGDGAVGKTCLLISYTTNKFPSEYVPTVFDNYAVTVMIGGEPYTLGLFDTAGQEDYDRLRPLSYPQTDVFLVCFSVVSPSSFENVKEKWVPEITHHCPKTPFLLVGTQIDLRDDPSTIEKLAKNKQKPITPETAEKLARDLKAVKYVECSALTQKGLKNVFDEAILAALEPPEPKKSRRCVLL

In the case of `COc1cc(N2CCCC2)c(OC)cc1/C=C(/C#N)c1ccc(Br)cc1`, the molecule was called inactive in test [1], in test [4] and in test [6]. Also, the fluorescence, percent of control (lower = inhibition) in test [2] came out at 104%. The GTP binding, percent of control in test [3] is 117%. For the same molecule, the GTP binding signal, raw median fluorescence (lower = inhibition) (MCF (arbitrary fluorescence units)) in test [5] came to 258.

As to `O=C(O)c1ccc2c3c(cccc13)C(=O)N(OS(=O)(=O)c1ccccc1)C2=O`, the result in test [1], in test [4] and in test [6] was inactive. In addition, the fluorescence, percent of control (lower = inhibition) in test [2] is 33.5%. This molecule had a GTP binding, percent of control in test [3] of 78.2%. For the same molecule, the GTP binding signal, raw median fluorescence (lower = inhibition) (MCF (arbitrary fluorescence units)) in test [5] amounted to 191.

`Cc1cc(C)n2nc(C(=O)N3CCCC(CNS(=O)(=O)c4cccs4)C3)cc2n1` (stereo not given): the result in test [1], in test [4] and in test [6] was inactive. For the same molecule, in test [2], the fluorescence, percent of control (lower = inhibition) was determined as 37.1%. The GTP binding, percent of control in test [3] was 85.6%. For the same molecule, the GTP binding signal, raw median fluorescence (lower = inhibition) (MCF (arbitrary fluorescence units)) in test [5] was 284.

For the molecule `Cc1ccc(S(=O)(=O)N(C)C)cc1NC(=O)COC(=O)c1ccc(Cl)cc1`, the result in test [1], in test [4] and in test [6] was inactive. Besides, the fluorescence, percent of control (lower = inhibition) in test [2] was found to be 39.2%. This molecule also gave a GTP binding, percent of control in test [3] of 86%. For the same molecule, the GTP binding signal, raw median fluorescence (lower = inhibition) (MCF (arbitrary fluorescence units)) in test [5] amounted to 265.

As for `Cc1ccc(OCc2ccc(C(=O)O)o2)cc1C`, the molecule was called inactive in test [1], in test [4] and in test [6]. For the same molecule, in test [2], the fluorescence, percent of control (lower = inhibition) turned out to be 61.7%. This molecule showed a GTP binding, percent of control in test [3] of 90.6%. Further, in test [5], the GTP binding signal, raw median fluorescence (lower = inhibition) (MCF (arbitrary fluorescence units)) came out at 34.8.

As for `CN(/N=C/c1cccnc1)C1=NS(=O)(=O)c2ccccc21`, the outcome in test [1], in test [4] and in test [6] was inactive. Moreover, the fluorescence, percent of control (lower = inhibition) in test [2] stood at 36.2%. Besides, the GTP binding, percent of control in test [3] is 50.7%. The GTP binding signal, raw median fluorescence (lower = inhibition) (MCF (arbitrary fluorescence units)) in test [5] was 137.

Regarding `CNc1ncc(C(=O)c2ccc(Br)cc2)s1`, the call in test [1], in test [4] and in test [6] was inactive. In addition, in test [2], the fluorescence, percent of control (lower = inhibition) came to 37.3%. This molecule came in with a GTP binding, percent of control in test [3] of 85.2%. Also, in test [5], the GTP binding signal, raw median fluorescence (lower = inhibition) (MCF (arbitrary fluorescence units)) is 277.

In the case of `CC(=O)OC(C(=O)NC1CCCCC1)c1ccc(Cl)c(Cl)c1` (stereo not given), the molecule was classed as inactive in test [1], in test [4] and in test [6]. The fluorescence, percent of control (lower = inhibition) in test [2] amounted to 39.6%. This molecule also came in with a GTP binding, percent of control in test [3] of 88.7%. Further, the GTP binding signal, raw median fluorescence (lower = inhibition) (MCF (arbitrary fluorescence units)) in test [5] turned out to be 310.

In the case of `Cc1ccc(-c2csc3nc4c5ccccc5c(NCCCN5CCOCC5)nn4c(=O)c23)cc1`, the molecule was classed as inactive in test [1], in test [4] and in test [6]. Further, the fluorescence, percent of control (lower = inhibition) in test [2] was 32%. The same molecule yielded a GTP binding, percent of control in test [3] of 68.7%. The molecule also yielded a GTP binding signal, raw median fluorescence (lower = inhibition) (MCF (arbitrary fluorescence units)) in test [5] of 176.

For the molecule `O=C(O)c1cccc(NCc2ccc3c(c2)OCO3)c1`, the call in test [1], in test [4] and in test [6] was inactive. In test [2], the fluorescence, percent of control (lower = inhibition) came out at 64.9%. The molecule also yielded a GTP binding, percent of control in test [3] of 88.8%. This molecule displayed a GTP binding signal, raw median fluorescence (lower = inhibition) (MCF (arbitrary fluorescence units)) in test [5] of 41.9.

Take `Cc1ccc(C)c(OCc2ccc(C(=O)O)o2)c1`: the molecule was classed as inactive in test [1], in test [4] and in test [6]. Moreover, the fluorescence, percent of control (lower = inhibition) in test [2] was 63.2%. In addition, the GTP binding, percent of control in test [3] was determined as 87.7%. Moreover, the GTP binding signal, raw median fluorescence (lower = inhibition) (MCF (arbitrary fluorescence units)) in test [5] was determined as 39.9.

Take `COc1cc(C(=S)NCc2ccccc2)cc(Br)c1O`: the call in test [1], in test [4] and in test [6] was inactive. In addition, in test [2], the fluorescence, percent of control (lower = inhibition) turned out to be 23.5%. Also, the GTP binding, percent of control in test [3] is 56.3%. This molecule had a GTP binding signal, raw median fluorescence (lower = inhibition) (MCF (arbitrary fluorescence units)) in test [5] of 246.

Consider `O=C(Nc1ccc2nc(-c3cccs3)[nH]c2c1)c1cccs1`, for which the molecule was classed as inactive in test [1], in test [4] and in test [6]. Further, the fluorescence, percent of control (lower = inhibition) in test [2] is 30.4%. For the same molecule, the GTP binding, percent of control in test [3] worked out at 68.4%. This molecule came in with a GTP binding signal, raw median fluorescence (lower = inhibition) (MCF (arbitrary fluorescence units)) in test [5] of 184.

On to `COC(=O)c1ccccc1NC(=O)CSCC(=O)Nc1ccccc1OC`, for which the result in test [1], in test [4] and in test [6] was inactive. Further, the fluorescence, percent of control (lower = inhibition) in test [2] is 37.9%. In test [3], the GTP binding, percent of control was 81.9%. For the same molecule, in test [5], the GTP binding signal, raw median fluorescence (lower = inhibition) (MCF (arbitrary fluorescence units)) was 230.

For the molecule `CC(C)(C)NC(=O)CCN(/N=C/c1ccc([N+](=O)[O-])o1)C1=NS(=O)(=O)c2ccccc21`, the molecule was classed as inactive in test [1], in test [4] and in test [6]. In addition, the fluorescence, percent of control (lower = inhibition) in test [2] is 23.6%. The same molecule had a GTP binding, percent of control in test [3] of 33.1%. Also, in test [5], the GTP binding signal, raw median fluorescence (lower = inhibition) (MCF (arbitrary fluorescence units)) is 86.3.
